Assay results from PubChem BioAssay (NCI).
This is part of a sample that, as a whole, favours compounds with a hit. Of some 83,000 tested, about 20% had one in any assay.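 96-well plates, one dose, 48 hours. Percent growth reported; active if below 10.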 A number with no mark means an inactive call. Calls of active or inactive are those of the source.

Tests used:
Assay in all cases: NCI-60 one-dose screen, 48 h (100 = growth as untreated, 0 = no growth, -100 = all killed)
Settings in all cases: 10 µM unless noted
DU-145 prostate = system: DU-145 prostate
K-562 leukemia = system: K-562 leukemia
MALME-3M melanoma = system: MALME-3M melanoma
MDA-MB-231 breast = system: MDA-MB-231 breast
RXF 393 renal = system: RXF 393 renal
SF-268 CNS = system: SF-268 CNS
SF-295 CNS = system: SF-295 CNS
SF-539 CNS = system: SF-539 CNS
UACC-257 melanoma = system: UACC-257 melanoma
M14 melanoma = system: M14 melanoma

Row | Compound | growth (DU-145 prostate) | growth (K-562 leukemia) | growth (MALME-3M melanoma) | growth (MDA-MB-231 breast) | growth (RXF 393 renal) | growth (SF-268 CNS) | growth (SF-295 CNS) | growth (SF-539 CNS) | growth (UACC-257 melanoma) | growth (M14 melanoma)
1 | CC1O[C@@H]2C[C@@](O)([C@H]1O)n1c3ccccc3c3c4c(c5c6ccccc6n2c5c31)C(=O)NC4=O (stereo not given in full) | 57.8% | 30% | 50.3% | 57.8% | 49.2% | 49.8% | 19.2% | 33.2% | 47.9% | 25.7%
2 | COC(=O)C1=Nc2ccc(F)cc2/C1=C\c1sc(Nc2ccc(O)cc2)nc1O | 93.9% | 23.2% | 45.9% | 76.7% | 43.6% | 59.8% | 61% | 55.4% | 72.2% | 49%
3 | O=C(N/N=C/c1ccc(Cl)cc1Cl)c1ccc2nc(-c3ccc(Cl)cc3)[nH]c2c1 | 30.5% | 8.67% (active) | -58.7% (active) | 9.48% (active) | 18.9% | 38% | -49.3% (active) | 37.1% | 31.7% | 19.7%
4 | CC(=O)N(Cc1ccccc1)c1nc2ccc(O)c(CN(C)C)c2s1 | 108% | 92.5% | 98.1% | 96% | 98.2% | 94.6% | 92.6% | 97.2% | 102% | 104%
5 | COc1ccc(NC(=O)c2sc3nc4c(cc3c2N)CCCC4)cc1 | 11.5% | 6.99% (active) | 54.8% | 49.2% | -4.44% (active) | 58.8% | 8.64% (active) | 3.47% (active) | 53% | 18.3%
6 | C=C1C(=O)O[C@H]2[C@H]1CC/C(COC(=O)NCCCCCCCCNC(=O)OC/C1=C/CC[C@@]3(C)O[C@H]3[C@H]3OC(=O)C(=C)[C@@H]3CC1)=C\CC[C@@]1(C)O[C@@H]21 | -92.1% (active) | -28.5% (active) | -64.4% (active) | -79.1% (active) | -83.6% (active) | -66.8% (active) | -21.7% (active) | -88.5% (active) | -55.1% (active) | -67.8% (active)
7 | CCN1C(=O)N(CC)C2C1NN=C1SCC(=O)N12 (stereo not given) | 101% | 47.9% | 77% | 59.4% | 107% | 98.6% | 100% | 92.9% | 22.2% | 85%
8 | COC(=O)c1ccc2c(c1)c1c(C)c3ccncc3c(C)c1n2C | 22.7% | 8.47% (active) | 5.36% (active) | 25.1% | 17.5% | 26.3% | 24.1% | 31.9% | 1.45% (active) | 30.8%
9 | C#Cc1cccc(Oc2ccc(NC(=O)CCl)cc2)c1 | 72% [8.25 µM] | 7.79% [8.25 µM] (active) | 21.3% [8.25 µM] | 41.1% [8.25 µM] | 62.6% [8.25 µM] | 49.5% [8.25 µM] | 85.5% [8.25 µM] | 47% [8.25 µM] | 75.8% [8.25 µM] | 24.6% [8.25 µM]
10 | O=C(N/N=C/c1ccc([N+](=O)[O-])cc1)c1ccc2nc(-c3ccc(Cl)cc3)[nH]c2c1 | 42% | 9.68% (active) | 7.79% (active) | 76.9% | 31.6% | 48.5% | 21.7% | 41.7% | 25.1% | 25.9%
11 | CCCCCCOC(=O)CC1=C(C)/C(=C/c2[nH]c(-c3ccc[nH]3)cc2OC)N=C1C | 5.68% (active) | -33.6% (active) | -74% (active) | -50.7% (active) | -56.1% (active) | -20.8% (active) | -60.4% (active) | -71.3% (active) | -63.9% (active) | -86.2% (active)
12 | COc1cc(/C=C\c2cc(/C=C\c3ccc(O)c(OC)c3)n(C(=O)CNc3ccc(Cl)cc3)n2)ccc1O | 27.7% | 6.99% (active) | 34.2% | 43% | 3.29% (active) | 25.5% | 72.8% | 8.34% (active) | 70.2% | 4.29% (active)
13 | Oc1c(Cl)cc(Cl)c2ccc(Cn3cc(-c4cccc(C(F)(F)F)c4)nn3)nc12 | 63% | 5.87% (active) | 75.8% | 101% | 33.7% | 88.9% | 99% | 75.2% | 69.1% | 62.4%
14 | O=C(CCCCNC(=O)c1cc(=O)c(O)co1)Nc1ccccc1 | 104% | 13.3% | 43% | 99% | 55.5% | 91% | 102% | 92.5% | 88.7% | 81.5%
15 | CCOc1ccc(NC(=O)c2cc(OC)c(OC)c(OC)c2)cc1 | 54% | 17% | 38.2% | 62.7% | 39.8% | 47.6% | 26.2% | 23.5% | 50.1% | 16.5%
16 | Cc1ccc(C(=O)c2ccc(CC(=O)N/N=C/c3ccc(O)cc3O)n2C)cc1 | 51.3% | 45% | 48.6% | 51.4% | 49.7% | 37.3% | 47.2% | 44.4% | 68.3% | 28.8%
17 | COC(=O)c1nc(-c2ccccc2)oc1S(=O)(=O)N1CCC(C(N)=O)CC1 | 55.1% | 14.8% | 46.1% | 76% | 47.4% | 85.9% | 107% | 63.2% | 69.2% | 48.1%
18 | O=C(CSc1nc2ccc([N+](=O)[O-])cc2[nH]1)Nc1cccc([N+](=O)[O-])c1 | 67% | 36.5% | 30.5% | 73.7% | 60.5% | 64.6% | 43.8% | 66.6% | 42.7% | 57.1%
19 | Cc1ncc(C(=O)Nc2ccc(CN3CCN(C)CC3)c(C(F)(F)F)c2)cc1C#Cc1cnc(N)c2cnccc12 | 13.5% | 25.1% | -26.1% (active) | -63.4% (active) | -34.3% (active) | 14.6% | 23.6% | -76.2% (active) | -16.8% (active) | -78.5% (active)
20 | C=C(c1ccc(C(=O)O)cn1)c1cc2c(cc1C)C(C)(C)CCC2(C)C | 93.7% | 92.3% | 76.9% | 93.8% | 102% | 76.5% | 83.2% | 86.3% | 84% | 88.5%
21 | CCN(CC)CCCC(C)Nc1ccc2cc(OC)ccc2n1 (stereo not given) | 99.9% | 131% | 114% | 104% | 112% | 91.2% | 97.4% | 100% | 94.7% | 99.3%
22 | COc1ccc(OC)c(Nc2nnc(-c3ccc(Cl)cc3)o2)c1 | 70% | 83.5% | 66.9% | 85.6% | 90.4% | 55.4% | 29.2% | 50.7% | 104% | 93.1%
23 | O=C(Nc1ncc(Cc2ccccc2Cl)s1)c1cccs1 | 82.6% | 16.9% | 69.1% | 88.7% | 82.2% | 76.4% | 65.2% | 95.8% | 92.6% | 62.3%
24 | CC(C(=O)O)n1c(O)c(C=Nc2cccnc2)sc1=S (stereo not given) | 97% | 89% | 98.8% | 86.3% | 88.7% | 87.7% | 101% | 98.1% | 103% | 95.3%
25 | C/C(=N\Nc1nc(C)cs1)c1cc2ccccc2o1 | 107% | 78.4% | 93.8% | 79.9% | 120% | 97.9% | 94.7% | 94.8% | 102% | 95.4%
26 | CCCCCCC(CCCC)COC(=O)c1ccc(Cl)cc1 (stereo not given) | 105% | 104% | 111% | 106% | 105% | 102% | 102% | 106% | 112% | 104%
27 | Cc1c2cc[nH]c(=O)c2c(C)c2c1[nH]c1ccc(OC(=O)c3ccccc3)cc12 | 34% | 36.2% | 20% | 34% | 37.4% | 40% | 31.6% | 17.1% | 11.2% | 33.7%
